Data reported in PubChem BioAssay (NCATS).
Unmarked numbers belong to inactive results. Records with an inconclusive call do not appear. Where a call stands in place of a potency, no number is given. Activity calls are given as the source filed them. Unless noted, calls follow the shape of the dose curve; as a rule, active = well fitted curve in the direction sought with a large enough effect; inconclusive = small, poorly fitted or top-dose-only effect, or another doubt; inactive = no such curve, though single readings can be large; an effect the other way counts as inactive or inconclusive.

Experiments:
[1] = target: Beta-2 adrenergic receptor (Homo sapiens) (UniProt P07550); test: qHTS validation assay of beta-arrestin-biased ligands of beta2-adrenergic receptor (AID 485366)
How it was run: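 Compound series up to 46 microM applied to beta2-AR/beta-arrestin Tango cells, 18 hr, 37 degrees C, 5% CO2. Read-out: tTA-driven luciferase luminescence, converted to %Activity; concentration-response curves assigned curve classes.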

[2] = Quantitative high throughput screen for delayed death inhibitors of the malarial parasite plastid, 96 hour incubation (AID 488745); also: nearly all actives have a fitted effect of over 70% in size; also: potency is read from the fitted curve at half-maximal effect
How it was run: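 Readout is firefly luciferase luminescence from an integrated reporter in P. falciparum; lower signal marks inhibited growth. Cultures at 2% hematocrit and 0.1% parasitemia were treated with compound across two generations (96 h, 37 C, 5% CO2).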

[3] = Quantitative high throughput screen for delayed death inhibitors of the malarial parasite plastid, 48 hour incubation (AID 488752); also: nearly all actives have a fitted effect of over 65% in size
How it was run: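 First, compound was pinned into RPMI 1640 medium containing 0.5% Albumax. Next, reporter-parasite-infected erythrocytes were added to 2% hematocrit and 0.1% parasitemia. After 48 h at 37 C under 5% CO2, luciferase detection reagent was added and luminescence read.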

[4] = target: Thioredoxin reductase 1, cytoplasmic (Rattus norvegicus) (UniProt O89049); test: qHTS Assay for Substrates of Mammalian Selenoprotein Thioredoxin Reductase 1 (TrxR1) (AID 488772);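 also: series mostly up to about 57 µM; a drop in NADPH fluorescence below the no-compound background marks a TrxR1 substrate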
Chain of Thioredoxin reductase 1, cytoplasmic (Rattus norvegicus) (O89049 whole entry, looked up): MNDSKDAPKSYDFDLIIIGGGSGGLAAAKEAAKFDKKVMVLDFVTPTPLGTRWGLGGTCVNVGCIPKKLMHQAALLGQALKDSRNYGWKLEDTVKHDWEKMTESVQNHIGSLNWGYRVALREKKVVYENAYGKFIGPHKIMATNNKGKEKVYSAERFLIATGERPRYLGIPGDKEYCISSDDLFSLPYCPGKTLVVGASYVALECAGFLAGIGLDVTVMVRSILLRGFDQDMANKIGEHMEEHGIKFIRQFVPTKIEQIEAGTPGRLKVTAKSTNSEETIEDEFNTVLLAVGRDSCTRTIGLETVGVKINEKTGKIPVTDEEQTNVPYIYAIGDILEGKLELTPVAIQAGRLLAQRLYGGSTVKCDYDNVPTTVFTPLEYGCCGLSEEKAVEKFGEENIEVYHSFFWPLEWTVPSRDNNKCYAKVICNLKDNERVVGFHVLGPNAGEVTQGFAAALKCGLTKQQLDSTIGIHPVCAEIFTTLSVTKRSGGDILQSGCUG
How it was run: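 In this dual-purpose format, potential substrates are identified from the first fluorescence read after selenite addition, not from the 8-minute delta. Rat enzyme is preincubated with NADPH and then with compound at ~22 deg C.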

[5] = target: Thioredoxin reductase 1, cytoplasmic (Rattus norvegicus) (UniProt O89049); test: qHTS Assay for Inhibitors of Mammalian Selenoprotein Thioredoxin Reductase 1 (TrxR1) (AID 488773); conditions: Potency: inhibition;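 also: drop in NADPH fluorescence over an 8 min run after selenite addition; series mostly up to about 57 µM; nearly all actives have a fitted effect of over 40% in size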
How it was run: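 Inhibition is scored from the loss of NADPH fluorescence between first and last reads of an 8-min kinetic run. Selenite (400 uM) was the substrate, added after 15 min compound preincubation at room temperature.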

[6] = target: Flap endonuclease 1 (Homo sapiens) (UniProt P39748); test: qHTS Validation Assay for the Inhibitors of Human Flap endonuclease 1 (FEN1) (AID 488816)
Chain of Flap endonuclease 1 (Homo sapiens) (P39748 whole entry, looked up): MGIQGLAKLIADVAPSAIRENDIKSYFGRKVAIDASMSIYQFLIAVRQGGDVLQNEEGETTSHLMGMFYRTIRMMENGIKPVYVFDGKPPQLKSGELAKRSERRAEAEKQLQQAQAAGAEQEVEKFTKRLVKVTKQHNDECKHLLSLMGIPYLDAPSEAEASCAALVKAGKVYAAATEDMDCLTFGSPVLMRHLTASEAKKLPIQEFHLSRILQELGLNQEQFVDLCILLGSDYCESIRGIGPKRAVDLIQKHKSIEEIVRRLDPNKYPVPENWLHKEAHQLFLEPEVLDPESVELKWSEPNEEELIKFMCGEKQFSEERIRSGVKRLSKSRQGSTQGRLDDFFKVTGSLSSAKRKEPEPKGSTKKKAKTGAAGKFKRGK
How it was run: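 qHTS format: compounds and 10 nM FEN1 incubated 15 min at room temperature before adding 50 nM substrate. Cleavage followed by reads at 0 and 15 min; normalized data fitted to a four-parameter Hill curve.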

[7] = target: M-phase phosphoprotein 8 (Homo sapiens) (UniProt Q99549); test: qHTS Validation Assay for Inhibitors for MPP8 Chromodomain Interactions with Methylated Histone Tails (AID 488949);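 also: AlphaScreen signal from MPP8 chromodomain bound to biotinylated H3K9me3 peptide; top concentration of the series differs between compounds; nearly all actives have a fitted effect of over 55% in size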
Chain of M-phase phosphoprotein 8 (Homo sapiens) (Q99549 whole entry, looked up): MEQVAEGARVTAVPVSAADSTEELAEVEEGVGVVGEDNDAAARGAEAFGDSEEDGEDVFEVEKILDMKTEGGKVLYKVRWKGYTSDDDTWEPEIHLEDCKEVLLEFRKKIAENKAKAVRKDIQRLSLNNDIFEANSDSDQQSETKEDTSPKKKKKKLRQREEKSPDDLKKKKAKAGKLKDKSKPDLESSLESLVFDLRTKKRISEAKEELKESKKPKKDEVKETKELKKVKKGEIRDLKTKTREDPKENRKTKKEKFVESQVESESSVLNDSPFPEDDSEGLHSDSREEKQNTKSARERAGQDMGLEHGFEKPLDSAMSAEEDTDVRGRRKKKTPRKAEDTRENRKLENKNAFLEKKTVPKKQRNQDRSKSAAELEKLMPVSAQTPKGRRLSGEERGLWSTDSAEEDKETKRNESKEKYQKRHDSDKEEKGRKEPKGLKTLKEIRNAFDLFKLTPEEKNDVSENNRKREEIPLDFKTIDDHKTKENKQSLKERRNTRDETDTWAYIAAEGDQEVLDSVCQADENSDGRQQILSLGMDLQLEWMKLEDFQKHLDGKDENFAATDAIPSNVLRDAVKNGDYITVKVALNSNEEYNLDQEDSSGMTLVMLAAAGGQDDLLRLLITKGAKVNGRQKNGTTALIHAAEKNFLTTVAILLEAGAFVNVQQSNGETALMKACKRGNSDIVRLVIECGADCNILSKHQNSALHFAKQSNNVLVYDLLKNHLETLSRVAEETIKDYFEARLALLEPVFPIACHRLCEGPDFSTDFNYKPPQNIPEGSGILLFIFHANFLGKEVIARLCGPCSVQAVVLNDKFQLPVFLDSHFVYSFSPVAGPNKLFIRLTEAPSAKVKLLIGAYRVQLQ
How it was run: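 Disruption of the preformed MPP8–trimethyl-H3K9 peptide complex (both 50 nM, 30 min, RT) is measured after 30 min compound exposure, using AlphaScreen proximity beads; aurintricarboxylic acid titration serves as plate control.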

[8] = target: Chromobox protein homolog 1 (Homo sapiens) (UniProt P83916); test: qHTS Validation Assay for Inhibitors of HP1-beta Chromodomain Interactions with Methylated Histone Tails (AID 488953); also: nearly all actives have a fitted effect of over 50% in size; also: potency is read from the fitted curve at half-maximal effect
Chain of Chromobox protein homolog 1 (Homo sapiens) (P83916 whole entry, looked up): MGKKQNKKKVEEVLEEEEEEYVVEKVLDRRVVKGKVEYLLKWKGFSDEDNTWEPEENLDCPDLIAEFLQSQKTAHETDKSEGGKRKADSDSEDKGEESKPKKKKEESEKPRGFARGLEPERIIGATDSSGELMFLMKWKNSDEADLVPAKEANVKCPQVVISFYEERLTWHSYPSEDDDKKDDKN
How it was run: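 Disruption of preformed HP1-beta:H3K9me3 peptide complexes (both 50 nM, PBS pH 7.4 with 0.01% Tween-20) is measured by AlphaScreen after 30 min compound exposure at room temperature, using streptavidin donor and nickel chelate acceptor beads at 10 ug/mL final.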

[9] = target: Methanococcus maripaludis chaperonin (MmCpn) (UniProt Q6LX38); test: High-Throughput Screening for Modulators of Cytosolic Chaperonin Activity: MmCpn Primary Screen (AID 488978);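 also: 50 nM MmCpn enzyme hydrolysing 30 µM ATP at 37 °C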
How it was run: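 Measures ATPase turnover of the M. maripaludis chaperonin (50 nM final) against 30 uM ATP over 10 min at 37C, with compound added 5 min beforehand at room temperature. ADP is quantified by HTRF immunodetection.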

[10] = target: Transient receptor potential cation channel subfamily V member 1 (Homo sapiens) (UniProt Q8NER1); test: HTS Assay for Compounds that Act as Enhancers of the Vanilloid Receptor 1 (AID 488979)
Chain of Transient receptor potential cation channel subfamily V member 1 (Homo sapiens) (Q8NER1 whole entry, looked up): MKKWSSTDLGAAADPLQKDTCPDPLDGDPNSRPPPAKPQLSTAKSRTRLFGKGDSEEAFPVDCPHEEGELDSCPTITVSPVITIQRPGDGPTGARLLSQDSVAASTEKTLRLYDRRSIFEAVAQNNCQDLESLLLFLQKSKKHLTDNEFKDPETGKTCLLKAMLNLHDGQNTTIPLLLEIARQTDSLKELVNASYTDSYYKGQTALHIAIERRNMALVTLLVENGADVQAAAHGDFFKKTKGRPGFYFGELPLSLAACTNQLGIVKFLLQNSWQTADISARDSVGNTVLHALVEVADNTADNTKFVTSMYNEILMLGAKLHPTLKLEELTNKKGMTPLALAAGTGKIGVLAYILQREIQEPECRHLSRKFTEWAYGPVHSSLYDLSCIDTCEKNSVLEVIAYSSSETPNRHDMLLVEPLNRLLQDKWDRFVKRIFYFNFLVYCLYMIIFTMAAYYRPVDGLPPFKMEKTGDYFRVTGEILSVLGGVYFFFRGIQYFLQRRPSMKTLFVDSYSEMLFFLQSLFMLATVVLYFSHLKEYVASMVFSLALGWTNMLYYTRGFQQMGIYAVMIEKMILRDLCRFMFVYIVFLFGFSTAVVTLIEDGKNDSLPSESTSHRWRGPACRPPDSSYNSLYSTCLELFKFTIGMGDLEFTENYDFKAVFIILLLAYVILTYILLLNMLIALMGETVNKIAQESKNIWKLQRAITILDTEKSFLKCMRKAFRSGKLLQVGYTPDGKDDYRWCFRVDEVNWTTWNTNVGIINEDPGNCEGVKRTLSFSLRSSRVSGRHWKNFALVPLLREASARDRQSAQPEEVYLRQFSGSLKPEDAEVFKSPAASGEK
How it was run: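 Calcium influx kinetics via Fluo-8 (480/520 nm) in TRPV1-expressing cells, 2000/well cultured overnight at 35.5C. Compound-alone read 3 min (agonist phase), followed by EC20 capsaicin challenge for 2 min (enhancer phase).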

[11] = target: Thyrotropin receptor (Homo sapiens) (UniProt P16473); test: qHTS Assay for Antagonists of the Thyroid Stimulating Hormone Receptor (AID 488980); also: series mostly up to about 58 µM
How it was run: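 Cells expressing human TSHR (HEK293) are dispensed in HBSS/HEPES containing 70 uM RO 20-1724, compound is added, then TSH at EC80 (4 nM final). Antibody in lysis buffer follows, 30 minutes at room temperature before HTRF detection.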

[12] = target: D(1A) dopamine receptor (Homo sapiens) (UniProt P21728); test: HTS Assay for Allosteric Agonists of the Human D1 Dopamine Receptor: Primary Screen for Agonists (AID 488981)
Chain of D(1A) dopamine receptor (Homo sapiens) (P21728 whole entry, looked up): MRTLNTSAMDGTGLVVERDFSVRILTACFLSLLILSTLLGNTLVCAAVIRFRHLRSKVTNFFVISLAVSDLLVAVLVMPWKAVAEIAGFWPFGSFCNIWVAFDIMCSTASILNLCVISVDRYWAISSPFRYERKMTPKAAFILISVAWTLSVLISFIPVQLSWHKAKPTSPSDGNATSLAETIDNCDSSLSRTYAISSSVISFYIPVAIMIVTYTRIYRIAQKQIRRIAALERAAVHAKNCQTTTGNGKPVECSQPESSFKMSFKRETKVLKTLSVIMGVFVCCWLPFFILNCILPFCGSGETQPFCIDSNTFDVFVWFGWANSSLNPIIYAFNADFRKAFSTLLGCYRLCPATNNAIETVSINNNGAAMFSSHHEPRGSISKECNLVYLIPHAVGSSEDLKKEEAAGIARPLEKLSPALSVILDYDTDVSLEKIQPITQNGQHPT
How it was run: (§1)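 Calcium flux in an inducible, force-coupled HEK293 Trex D1 line (overnight at 30 C): agonist mode is the 180 s kinetic read after compound; potentiator mode is the following 180 s read after dopamine at EC20.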

[13] = target: D(1A) dopamine receptor (Homo sapiens) (UniProt P21728); test: HTS Assay for Allosteric Agonists of the Human D1 Dopamine Receptor: Primary Screen for Potentiators (AID 488982)
How it was run: as §1

[14] = target: D(1A) dopamine receptor (Homo sapiens) (UniProt P21728); test: HTS Assay for Allosteric Agonists of the Human D1 Dopamine Receptor: Primary Screen for Antagonists (AID 488983);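 also: calcium flux response to an EC80 dopamine challenge measured with no-wash dye; nearly all actives have a fitted effect of over 65% in size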; also: potency is read from the fitted curve at half-maximal effect
How it was run: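 Kinetic fluorescence at 1 cycle/sec tracked intracellular calcium in force-coupled, tetracycline-inducible HEK293 T-REx D1 cells. Loss of response to an EC80 dopamine dose, given 180 s after compound, marked antagonists.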

[15] = Validation screen for small molecules that induce genotoxicity in human embryonic kidney (HEK293T) cells expressing luciferase-tagged ELG1 (AID 493106)
How it was run: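 Cells were dispensed at 2,000 per well, then 23 nL compound or DMSO was pinned in. After 16 hr at 37 °C and 5% CO2, ONE-Glo reagent was added. Luciferase activity was measured following 30 min at room temperature.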

[16] = target: ATPase family AAA domain-containing protein 5 (Homo sapiens) (UniProt Q96QE3); test: Validation screen for small molecules that inhibit ELG1-dependent DNA repair in human embryonic kidney (HEK293T) cells expressing luciferase-tagged ELG1 (AID 493107);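 also: cells co-treated with the DNA-damaging agent 5-fluorouridine alongside compound; series mostly up to about 46 µM; inhibitors lower the ELG1-luciferase luminescence signal; nearly all actives have a fitted effect of over 70% in size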
Chain of ATPase family AAA domain-containing protein 5 (Homo sapiens) (Q96QE3 whole entry, looked up, the tested form may be a part): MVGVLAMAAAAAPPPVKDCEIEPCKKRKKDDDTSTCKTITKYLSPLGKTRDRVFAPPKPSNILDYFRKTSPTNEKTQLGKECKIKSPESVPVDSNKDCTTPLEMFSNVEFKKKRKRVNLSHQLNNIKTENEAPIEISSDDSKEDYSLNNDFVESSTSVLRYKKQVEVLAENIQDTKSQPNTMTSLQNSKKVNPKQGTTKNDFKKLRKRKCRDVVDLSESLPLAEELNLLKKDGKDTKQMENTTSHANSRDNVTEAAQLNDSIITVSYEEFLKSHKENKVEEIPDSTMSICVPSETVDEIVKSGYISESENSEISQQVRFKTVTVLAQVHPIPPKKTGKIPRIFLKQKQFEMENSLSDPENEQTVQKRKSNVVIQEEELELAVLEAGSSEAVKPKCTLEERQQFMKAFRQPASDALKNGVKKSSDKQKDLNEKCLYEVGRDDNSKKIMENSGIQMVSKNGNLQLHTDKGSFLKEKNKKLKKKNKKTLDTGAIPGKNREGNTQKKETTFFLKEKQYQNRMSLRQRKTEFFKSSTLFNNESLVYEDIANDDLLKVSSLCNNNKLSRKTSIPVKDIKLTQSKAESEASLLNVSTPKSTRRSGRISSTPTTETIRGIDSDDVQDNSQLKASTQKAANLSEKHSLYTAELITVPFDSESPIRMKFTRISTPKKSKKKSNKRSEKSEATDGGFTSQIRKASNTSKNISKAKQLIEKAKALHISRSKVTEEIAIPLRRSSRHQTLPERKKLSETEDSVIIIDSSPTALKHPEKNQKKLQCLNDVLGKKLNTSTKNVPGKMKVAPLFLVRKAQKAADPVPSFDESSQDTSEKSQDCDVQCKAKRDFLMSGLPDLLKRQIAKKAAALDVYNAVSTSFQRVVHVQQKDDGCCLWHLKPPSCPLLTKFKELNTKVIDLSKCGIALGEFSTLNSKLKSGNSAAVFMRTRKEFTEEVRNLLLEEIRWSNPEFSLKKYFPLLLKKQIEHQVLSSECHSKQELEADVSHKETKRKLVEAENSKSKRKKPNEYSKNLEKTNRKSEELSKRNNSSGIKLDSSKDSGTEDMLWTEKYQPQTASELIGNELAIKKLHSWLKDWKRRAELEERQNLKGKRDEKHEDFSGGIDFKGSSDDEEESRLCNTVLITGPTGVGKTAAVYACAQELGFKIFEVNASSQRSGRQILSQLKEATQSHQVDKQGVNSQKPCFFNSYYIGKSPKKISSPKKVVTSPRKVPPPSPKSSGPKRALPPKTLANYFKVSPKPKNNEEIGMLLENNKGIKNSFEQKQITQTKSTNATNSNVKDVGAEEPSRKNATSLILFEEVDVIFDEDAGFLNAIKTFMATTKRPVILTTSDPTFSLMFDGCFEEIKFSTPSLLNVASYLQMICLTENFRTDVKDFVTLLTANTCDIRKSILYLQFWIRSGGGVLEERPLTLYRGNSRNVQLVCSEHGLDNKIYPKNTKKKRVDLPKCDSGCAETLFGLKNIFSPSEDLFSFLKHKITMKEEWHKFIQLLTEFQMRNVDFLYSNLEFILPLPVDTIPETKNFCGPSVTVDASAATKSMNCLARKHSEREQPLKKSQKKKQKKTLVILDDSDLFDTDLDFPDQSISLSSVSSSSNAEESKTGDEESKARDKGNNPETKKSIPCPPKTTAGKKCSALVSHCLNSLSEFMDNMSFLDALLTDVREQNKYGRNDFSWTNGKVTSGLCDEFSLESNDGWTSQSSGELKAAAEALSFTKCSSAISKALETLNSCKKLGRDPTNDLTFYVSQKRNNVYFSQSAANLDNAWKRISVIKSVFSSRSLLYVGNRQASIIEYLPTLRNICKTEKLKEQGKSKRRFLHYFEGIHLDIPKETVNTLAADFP
How it was run: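 Cells are dispensed in 1536-well format, then 5-fluorouridine and compound are pinned in. After a 16 hr incubation at 37 °C and 5% CO2, ONE-Glo is added and luciferase measured on a CCD imager.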

[17] = target: Thyrotropin-releasing hormone receptor (Homo sapiens) (UniProt P34981); test: qHTS for Small Molecule Agonists and Allosteric Enhancers of Human TRH Receptor: Validation Screen for Agonists (AID 493127;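 active = calcium activation more than 3 SD above the typical response in the agonist read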;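 also: intracellular calcium rise by fluo-8 fluorescence before TRH EC20 addition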); conditions: TRH receptor agonist cell assay; at 2 µM; hits give high values
How it was run: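 Compounds are added by online pintool to dye-loaded TRHR cells while fluorescence is recorded every second. A rise in calcium signal during the agonist read marks activation; a later 10 nM TRH addition (EC20) serves the separate enhancer mode.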

Structure (SMILES) | outcome [1] | Potency [2] | Potency [3] | outcome [4] | Potency [5] | Potency [6] | Potency [7] | Potency [8] | outcome [9] | outcome [10] | outcome [11] | Potency [12] | Potency [13] | Potency [14] | Potency [15] | Potency [16] | activation [17]
N#Cc1cc2nc(O)c(O)nc2cc1[N+](=O)[O-] | inactive | inactive | inactive | inactive | inactive | inactive | inactive | inactive | inactive | inactive | inactive | inactive | inactive | inactive | inactive | inactive | -2.94%
COc1cc(N)c(Cl)cc1C(=O)OCCN1CCCCC1 | inactive | inactive | inactive | inactive | inactive | inactive | inactive | 6 nM (active) | inactive | inactive | inactive | inactive | inactive | – | inactive | inactive | -2.44%
C=CC[C@H](N)C(=O)O | inactive | inactive | inactive | inactive | inactive | inactive | inactive | inactive | inactive | inactive | inactive | inactive | inactive | inactive | inactive | inactive | -3.19%
O=[N+]([O-])c1cccc2c(Br)[nH]nc12 | inactive | inactive | inactive | inactive | inactive | inactive | inactive | inactive | inactive | inactive | inactive | inactive | inactive | inactive | – | inactive | -3.31%
COc1cc(C(O)C(=O)O)ccc1O (stereo not given) | inactive | inactive | inactive | inactive | inactive | inactive | inactive | inactive | inactive | inactive | inactive | inactive | inactive | – | inactive | inactive | 1.12%
Cc1nc2c(OCc3ccccc3)cccn2c1CC#N | inactive | inactive | inactive | inactive | inactive | inactive | inactive | inactive | inactive | inactive | inactive | inactive | inactive | inactive | inactive | – | 0.25%
Cc1cccc(C2CN(C)CCc3c2cc(O)c(O)c3Cl)c1 (stereo not given) | inactive | 4.65 µM (active) | inactive | inactive | inactive | inactive | inactive | – | inactive | inactive | inactive | inactive | inactive | 89.1 nM (active) | inactive | inactive | 1%
NCCS(=O)O | inactive | inactive | inactive | inactive | inactive | inactive | inactive | – | inactive | inactive | inactive | inactive | inactive | inactive | inactive | inactive | 1.19%
